Measured values reported in the supplement of paper PMC10849652.
Of roughly 7,900 targets only a part is listed; those with a hit were picked by preference. About 0.6% of all pairs of compound and target were hits. A number with no mark means an inactive call.

How the values were obtained:
Experiment in all cases: log2 fold change, soluble protein after heating vs DMSO (PISA); higher = thermal stabilisation; K562 cells, 10 uM, 30 min; active = over 0.2 and 3.5 SD of the protein, either way, in both replicates (recomputed)
[1] = compound: CC[C@@H]1C(=O)N(C)c2cnc(Nc3ccc(C(=O)NC4CCN(C)CC4)cc3OC)nc2N1C1CCCC1
In short: (§1)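 Soluble protein was quantified by TMTpro 16plex LC-MS/MS after channel sums were equalised. It was obtained as the supernatant after 21,000xg for 90 min from pooled aliquots of K562 cells (2×10^6 cells/mL, 10 μM compound, 30 min) heated for 3 min across 48°C-58°C and extracted in PBS with 0.5% NP-40 at 4°C. Thermal stability values are relative to control samples and come from duplicates. They are given as log2 fold changes.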

volasertib = compound: CC[C@@H]1C(=O)N(C)c2cnc(Nc3ccc(C(=O)N[C@H]4CC[C@H](N5CCN(CC6CC6)CC5)CC4)cc3OC)nc2N1C(C)C [volasertib]
In short: as §1

[2] = compound: CC[C@H](C)N1C=C(C2=C(C=C(C=C21)C3=CN=C(C=C3)N4CCNCC4)C(=O)NCC5=C(C=C(NC5=O)C)C)C
In short: as §1

epoxomicin = compound: CC[C@H](C)[C@@H](C(=O)N[C@@H]([C@@H](C)O)C(=O)N[C@@H](CC(C)C)C(=O)[C@]1(CO1)C)NC(=O)[C@H]([C@@H](C)CC)N(C)C(=O)C [epoxomicin]
In short: as §1

[3] = compound: CCn1c(C(=O)N(C2CC2)C2CC2)cc2c3c(ncn3C)c(Nc3cc(C)n(C)n3)nc21
In short: as §1

[4] = compound: CCn1cc(-c2ccnc3[nH]c(-c4cccc(CN(C)C)c4)cc23)c(-c2ccc(NC(=O)N(C)C)cc2)n1
In short: as §1

[5] = compound: CN(C)CC(=O)Nc1ccc2[nH]c(=O)c3ccccc3c2c1
In short: as §1

rosiglitazone = compound: CN(CCOC1=CC=C(C=C1)C[C@H]2C(=O)NC(=O)S2)C3=CC=CC=N3 (racemic) [rosiglitazone]
In short: as §1

[6] = compound: CN1C2=C(C3=C1C(=O)N(N=C3)CC4=CC(=CC=C4)N)SC(=C2)S(=O)C
In short: as §1

[7] = compound: CN1CCC(CNc2ccc3ncc(-c4cccc(OC(F)(F)F)c4)n3n2)CC1
In short: as §1

Sequence of UniProt P60520 (P60520 whole entry, looked up): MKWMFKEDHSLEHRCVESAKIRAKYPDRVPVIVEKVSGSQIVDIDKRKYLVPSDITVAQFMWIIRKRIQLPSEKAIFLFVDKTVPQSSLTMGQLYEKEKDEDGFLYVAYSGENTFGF
Sequence of UniProt Q9Y3D6 (Q9Y3D6 whole entry, looked up): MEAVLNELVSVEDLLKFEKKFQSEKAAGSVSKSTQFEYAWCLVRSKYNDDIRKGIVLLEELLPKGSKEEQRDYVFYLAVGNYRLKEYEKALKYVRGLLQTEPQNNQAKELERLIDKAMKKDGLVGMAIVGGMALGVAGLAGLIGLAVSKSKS
Sequence of UniProt P37268 (P37268 whole entry, looked up): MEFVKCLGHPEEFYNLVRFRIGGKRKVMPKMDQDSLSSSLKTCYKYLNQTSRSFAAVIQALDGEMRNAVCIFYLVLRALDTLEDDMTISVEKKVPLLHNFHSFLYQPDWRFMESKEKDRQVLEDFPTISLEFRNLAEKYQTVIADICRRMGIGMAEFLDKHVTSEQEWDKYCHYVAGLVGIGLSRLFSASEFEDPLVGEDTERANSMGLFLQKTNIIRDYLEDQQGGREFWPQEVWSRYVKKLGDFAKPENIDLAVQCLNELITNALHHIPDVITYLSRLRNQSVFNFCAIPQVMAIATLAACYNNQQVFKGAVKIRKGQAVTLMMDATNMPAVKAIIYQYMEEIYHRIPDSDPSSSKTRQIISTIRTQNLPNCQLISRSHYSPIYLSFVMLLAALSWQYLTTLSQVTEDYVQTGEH
Sequence of UniProt Q86UL3 (Q86UL3 whole entry, looked up): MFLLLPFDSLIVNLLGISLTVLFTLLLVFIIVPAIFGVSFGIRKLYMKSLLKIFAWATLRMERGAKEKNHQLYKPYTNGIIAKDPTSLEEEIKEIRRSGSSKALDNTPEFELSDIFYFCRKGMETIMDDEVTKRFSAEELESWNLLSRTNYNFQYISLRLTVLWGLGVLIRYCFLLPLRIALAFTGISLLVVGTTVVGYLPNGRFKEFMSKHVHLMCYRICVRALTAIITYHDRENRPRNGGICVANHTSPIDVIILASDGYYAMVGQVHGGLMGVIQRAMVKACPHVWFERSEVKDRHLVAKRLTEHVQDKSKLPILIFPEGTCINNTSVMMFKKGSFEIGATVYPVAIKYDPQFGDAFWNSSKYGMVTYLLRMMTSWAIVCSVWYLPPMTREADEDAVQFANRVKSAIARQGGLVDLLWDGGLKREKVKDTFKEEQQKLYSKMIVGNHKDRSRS
Sequence of UniProt O15347 (O15347 whole entry, looked up): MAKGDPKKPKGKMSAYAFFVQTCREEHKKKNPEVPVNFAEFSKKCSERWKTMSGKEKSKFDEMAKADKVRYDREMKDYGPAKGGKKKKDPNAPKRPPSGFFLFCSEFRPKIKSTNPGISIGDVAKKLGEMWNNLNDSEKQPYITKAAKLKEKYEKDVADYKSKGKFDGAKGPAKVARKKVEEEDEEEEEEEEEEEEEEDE
Sequence of UniProt Q02790 (Q02790 whole entry, looked up): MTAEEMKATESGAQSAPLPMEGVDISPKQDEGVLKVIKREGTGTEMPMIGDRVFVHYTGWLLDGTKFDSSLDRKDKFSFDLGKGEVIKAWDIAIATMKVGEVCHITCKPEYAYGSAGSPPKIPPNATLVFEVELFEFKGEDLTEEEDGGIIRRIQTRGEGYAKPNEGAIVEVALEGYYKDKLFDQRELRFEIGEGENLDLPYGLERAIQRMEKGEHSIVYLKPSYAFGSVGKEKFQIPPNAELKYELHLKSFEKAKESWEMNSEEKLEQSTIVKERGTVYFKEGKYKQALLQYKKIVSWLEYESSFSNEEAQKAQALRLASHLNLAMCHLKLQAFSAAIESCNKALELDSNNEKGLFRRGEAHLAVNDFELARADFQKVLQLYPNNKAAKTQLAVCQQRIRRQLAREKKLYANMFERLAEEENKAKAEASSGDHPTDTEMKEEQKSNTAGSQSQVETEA
Sequence of UniProt Q8IVV7 (Q8IVV7 whole entry, looked up): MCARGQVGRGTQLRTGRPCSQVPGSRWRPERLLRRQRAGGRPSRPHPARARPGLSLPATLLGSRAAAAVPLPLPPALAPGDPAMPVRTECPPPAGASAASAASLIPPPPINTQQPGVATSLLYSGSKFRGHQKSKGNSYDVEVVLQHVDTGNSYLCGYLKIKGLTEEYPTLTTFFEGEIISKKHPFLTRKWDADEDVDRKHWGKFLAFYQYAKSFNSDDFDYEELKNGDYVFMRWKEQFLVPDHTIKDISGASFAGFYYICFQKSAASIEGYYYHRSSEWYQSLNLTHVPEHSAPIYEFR
Sequence of UniProt P69905 (P69905 whole entry, looked up): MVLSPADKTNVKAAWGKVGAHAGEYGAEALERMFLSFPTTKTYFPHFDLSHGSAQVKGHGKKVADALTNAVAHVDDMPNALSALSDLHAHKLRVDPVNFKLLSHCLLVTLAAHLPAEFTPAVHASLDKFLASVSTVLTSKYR
Sequence of UniProt Q8NCW6 (Q8NCW6 whole entry, looked up): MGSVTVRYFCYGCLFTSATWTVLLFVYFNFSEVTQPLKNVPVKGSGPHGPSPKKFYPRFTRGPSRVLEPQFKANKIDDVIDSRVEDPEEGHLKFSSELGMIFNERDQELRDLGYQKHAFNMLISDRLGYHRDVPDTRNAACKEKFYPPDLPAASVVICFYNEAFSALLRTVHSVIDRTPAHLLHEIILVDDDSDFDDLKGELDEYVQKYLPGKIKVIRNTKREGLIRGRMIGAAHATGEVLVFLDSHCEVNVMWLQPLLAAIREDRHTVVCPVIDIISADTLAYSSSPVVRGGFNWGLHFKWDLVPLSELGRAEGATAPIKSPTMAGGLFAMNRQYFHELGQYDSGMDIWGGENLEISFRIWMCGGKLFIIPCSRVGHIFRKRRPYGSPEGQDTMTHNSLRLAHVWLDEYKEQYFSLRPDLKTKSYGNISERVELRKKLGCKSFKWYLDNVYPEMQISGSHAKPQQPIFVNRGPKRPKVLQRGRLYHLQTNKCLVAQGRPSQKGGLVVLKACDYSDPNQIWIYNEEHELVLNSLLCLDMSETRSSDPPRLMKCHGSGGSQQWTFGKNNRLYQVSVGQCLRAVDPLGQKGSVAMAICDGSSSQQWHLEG
Sequence of UniProt Q9UJ14 (Q9UJ14 whole entry, looked up): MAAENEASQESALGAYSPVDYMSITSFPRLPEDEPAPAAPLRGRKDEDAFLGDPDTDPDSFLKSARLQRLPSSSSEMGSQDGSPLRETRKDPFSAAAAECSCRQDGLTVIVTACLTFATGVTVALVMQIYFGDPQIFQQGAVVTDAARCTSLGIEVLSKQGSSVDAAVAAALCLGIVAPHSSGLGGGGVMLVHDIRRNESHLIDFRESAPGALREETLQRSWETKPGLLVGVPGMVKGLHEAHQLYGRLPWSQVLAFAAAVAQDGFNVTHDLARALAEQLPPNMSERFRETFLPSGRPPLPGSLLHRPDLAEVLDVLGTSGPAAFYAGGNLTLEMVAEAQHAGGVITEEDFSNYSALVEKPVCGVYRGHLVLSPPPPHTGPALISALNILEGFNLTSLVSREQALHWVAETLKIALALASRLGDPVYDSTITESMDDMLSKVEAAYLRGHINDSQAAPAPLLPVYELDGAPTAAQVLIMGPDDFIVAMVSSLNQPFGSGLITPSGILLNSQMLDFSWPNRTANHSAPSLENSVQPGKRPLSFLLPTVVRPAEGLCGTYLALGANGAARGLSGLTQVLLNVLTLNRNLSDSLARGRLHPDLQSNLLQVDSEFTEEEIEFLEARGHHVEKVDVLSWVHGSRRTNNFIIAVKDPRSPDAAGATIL
Sequence of UniProt P50213 (P50213 whole entry, looked up): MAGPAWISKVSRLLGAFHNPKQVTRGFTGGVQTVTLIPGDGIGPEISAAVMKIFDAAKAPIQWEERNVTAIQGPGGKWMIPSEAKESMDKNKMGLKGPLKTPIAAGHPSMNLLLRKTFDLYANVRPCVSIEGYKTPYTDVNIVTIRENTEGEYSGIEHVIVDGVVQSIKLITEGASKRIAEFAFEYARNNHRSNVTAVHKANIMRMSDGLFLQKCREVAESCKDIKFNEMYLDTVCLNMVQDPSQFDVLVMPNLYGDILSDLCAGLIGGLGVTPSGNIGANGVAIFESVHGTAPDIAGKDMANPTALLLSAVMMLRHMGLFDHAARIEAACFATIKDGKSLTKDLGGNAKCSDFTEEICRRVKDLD

Target | log2 fold change [1] | log2 fold change (volasertib) | log2 fold change [2] | log2 fold change (epoxomicin) | log2 fold change [3] | log2 fold change [4] | log2 fold change [5] | log2 fold change (rosiglitazone) | log2 fold change [6] | log2 fold change [7]
GABARAPL2 (UniProt P60520) | -0.29 (active) | -0.182 | 0.041 | 0.027 | 0.007 | -0.049 | -0.017 | 0.099 | -0.07 | -0.099
GGT7 (UniProt Q9UJ14) | 0.029 | -0.063 | -0.069 | 0.079 | -0.013 | -0.124 | 0.081 | 0.005 | 0.02 | 0.023
HMGB3 (UniProt O15347) | -0.182 | 0.064 | 0.053 | -0.007 | 0.015 | -0.021 | -0.022 | 0 | -0.039 | 0.015
IDH3A (UniProt P50213) | -0.031 | -0.01 | 0.004 | 0.063 | 0 | -0.027 | 0 | 0.008 | -0.064 | 0.033
HBA1 (UniProt P69905) | 0.049 | -0.059 | -0.038 | 0.316 | 0.078 | -0.076 | 0.012 | 0.022 | -0.044 | 0.153
GALNT11 (UniProt Q8NCW6) | 0.057 | -0.223 (active) | 0.014 | -0.002 | -0.038 | 0.015 | -0.079 | 0.176 | 0.013 | -0.009
GAPVD1 isoform 6 (UniProt Q14C86) | -0.12 | -0.585 (active) | 0.034 | -0.015 | -0.061 | -0.016 | 0.038 | 0.034 | 0.083 | -0.197
FIS1 (UniProt Q9Y3D6) | 0.005 | 0.046 | -0.023 | -0.002 | 0.025 | 0.008 | 0.01 | 0.016 | -0.189 | -0.075
GPAT4 (UniProt Q86UL3) | -0.042 | -0.046 | -0.036 | 0.063 | -0.01 | -0.039 | 0.029 | 0.008 | -0.063 | 0.143
GID4 (UniProt Q8IVV7) | 0.082 | 0.037 | 0.044 | -0.019 | 0.08 | 0.116 | -0.21 | 0.003 | -0.093 | -0.006
FKBP4 (UniProt Q02790) | -0.066 | -0.136 | 0.07 | 0.033 | -0.01 | -0.051 | 0.019 | 0.042 | -0.04 | -0.119
HPCAL1 (UniProt P37235) | -0.076 | -0.065 | -0.028 | 0.048 | 0.003 | 0.039 | 0.019 | 0.005 | -0.029 | -0.032
FDFT1 (UniProt P37268) | -0.067 | -0.151 | -0.01 | 0.06 | -0.017 | -0.06 | 0.003 | -0.024 | -0.059 | 0.067
HNRNPK isoform 2 (UniProt P61978) | -0.143 | -0.271 (active) | 0.062 | 0.003 | -0.027 | -0.027 | 0 | 0.022 | -0.01 | -0.216 (active)
